The source of these data is PubChem BioAssay (NCATS).

The source made the active and inactive calls. Calls follow the shape of the full dose curve.

The target of the experiment is Tumor susceptibility gene 101 protein (Homo sapiens) (UniProt Q99816). Description: qHTS Validation Assay for Iinhibitors of HIV-1 Budding by Blocking the Interaction of PTAP/TSG101 (AID 485342). The note with it: TSG101-PTAP binding, fluorescence polarization, 4-point titration; series mostly up to 115 µM. In short, it runs like this: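 Tsg101 binding domain (10 uM) with FITC-labeled PTAP peptide (50 nM) in HEPES pH 7.5 buffer, 20 min at r.t. with compounds. Binding measured by fluorescence polarization.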
Chain of Tumor susceptibility gene 101 protein (Homo sapiens) (Q99816 whole entry, looked up, the tested form may be a part): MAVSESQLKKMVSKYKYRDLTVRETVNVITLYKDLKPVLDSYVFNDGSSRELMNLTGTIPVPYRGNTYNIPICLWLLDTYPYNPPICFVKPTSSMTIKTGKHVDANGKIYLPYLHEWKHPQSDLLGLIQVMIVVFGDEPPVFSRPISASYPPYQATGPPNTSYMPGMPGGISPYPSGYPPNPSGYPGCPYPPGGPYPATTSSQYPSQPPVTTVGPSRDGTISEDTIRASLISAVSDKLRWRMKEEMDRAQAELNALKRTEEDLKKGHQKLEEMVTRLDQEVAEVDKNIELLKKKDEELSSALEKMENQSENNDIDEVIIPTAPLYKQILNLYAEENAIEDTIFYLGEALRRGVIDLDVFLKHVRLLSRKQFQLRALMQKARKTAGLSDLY
Background: Quantitative high-throughput screening tests each substance at several concentrations.
For `COc1cccc(C(=O)NCCN2CCN(c3ccc(Cl)cc3)CC2)c1`, the outcome was inactive.
Regarding `O=C(O)[C@@H]1C[C@@H](C(=O)O)N1`, the outcome was inactive.
As for `COc1cccc(OC)c1OCCNCC1COc2ccccc2O1` (stereo not drawn), the result was inactive.
For `CCCn1c(=O)c2[nH]c(-c3ccc(OCC(=O)NCCN)cc3)nc2n(CCC)c1=O`, the result was inactive.
On to `O=c1[nH]c2cc([N+](=O)[O-])c([N+](=O)[O-])cc2[nH]c1=O`, for which the call was inactive.
As for `O=C1NC(O)=NC1(c1ccccc1)c1ccccc1`, the compound was called inactive.
Take `c1ccc(-c2ccccn2)nc1`: the compound was classed as inactive.
For the compound `CC(=O)SCC[N+](C)(C)C`, the call was inactive.
On to `CC(C)NCC(O)COc1cccc2ccccc12` (stereo not drawn), for which the outcome was inactive.
`O=C(O)/C=C/C(O)c1ccc(Cl)cc1` (stereo not drawn): the result was inactive.
Next, `O=C(O)[C@@H]1C[C@H](C(=O)O)N1`: “inactive”; `Cc1ccc(C(=O)O[C@H](C(=O)O)[C@@H](OC(=O)c2ccc(C)cc2)C(=O)O)cc1` (tested in a mixture with another compound): “inactive”.
Take `CN1C2CCC1CC(OC(=O)C(O)c1ccccc1)C2` (stereo not drawn): the call was inactive.
In the case of `C[N+](C)(CCCCCC[N+](C)(C)CCCN1C(=O)c2cccc3cccc(c23)C1=O)CCCN1C(=O)c2cccc3cccc(c23)C1=O` it was “inactive”; in that of `N[C@@H](CC(=O)O)C(=O)O`, “inactive”.
For `CC(C)NC[C@H](O)COc1cccc2[nH]ccc12`, the compound was classed as inactive.
In the case of `O=C(O)c1cc(=O)c2c(Cl)cc(Cl)cc2[nH]1`, the result was inactive.
For the compound `COc1ccccc1CNCCCCCCNCCCCCCCCNCCCCCCNCc1ccccc1OC`, the compound was classed as inactive.
In the case of `O=C(O)CC1CCCc2ccccc2C1O` (stereo not drawn), the result was inactive.
Regarding `NC(N)=NC(=O)c1nc(Cl)c(N2CCCCCC2)nc1N`, the compound was classed as inactive.
Regarding `COc1cc(C(O)CO)ccc1OS(=O)(=O)O` (stereo not drawn), the compound was classed as inactive.
Next, `Cc1ccc(O)c(N=Nc2ccccc2)n1`: “inactive”; `CC1(C)CCC=[N+]1[O-]`: “inactive”; `Oc1cc2c(cc1O)CN(C(=S)NCCc1ccc(Cl)cc1)CCC2`: “inactive”.
Turning to `O=c1[nH]c2cc(Cl)c(Cl)cc2[nH]c1=O`, the result was inactive.
For `NC(=O)C(=O)O`, the outcome was inactive.
For the compound `CN1CCc2cc(NC(=O)Nc3cccnc3)ccc21`, the compound was classed as inactive.
In the case of `CCCCN1CCC(n2c(=O)[nH]c3ccccc32)CC1`, the outcome was inactive.
Take `CC1CN(S(=O)(=O)c2cccc3cnccc23)CCN1` (stereo not drawn): the result was inactive.
In the case of `Oc1ccc(C2CNCc3sccc32)cc1O` (stereo not drawn) it was “inactive”; in that of `O=C(Nc1cccc(C(=O)Nc2ccc(S(=O)(=O)O)c3cc(S(=O)(=O)O)cc(S(=O)(=O)O)c23)c1)Nc1cccc(C(=O)Nc2ccc(S(=O)(=O)O)c3cc(S(=O)(=O)O)cc(S(=O)(=O)O)c23)c1`, “inactive”; in that of `COc1ccc(/C=C/C(=O)Nc2ccccc2C(=O)O)cc1OC`, “inactive”.
For the compound `O=C(O)CNC(=O)C(CS)Cc1ccccc1` (stereo not drawn), the result was inactive.
For the compound `CN(C)C(N)=NCCC[C@H](N)C(=O)O`, the compound was classed as inactive.
Next, `C=CC(N)CCC(=O)O` (stereo not drawn): “inactive”; `NCCNC(=O)c1ncsc1-c1cccc(F)c1`: “inactive”; `NCCCCC(=O)O`: “inactive”.
Take `NCCCCCCCCCCN`: the result was inactive.
